The text below walks through data of PubChem BioAssay (NCI).

Holding throughout (experiment): NCI-60 one-dose screen, 48 h (100 = growth as untreated, 0 = no growth, -100 = all killed)
Experiment [1] concerns HCT-15 colon. The settings on record: 10 µM unless noted.
The subject of experiment [2] is HT29 colon. The following applies: 10 µM unless noted.
In experiment [3] the test system is SNB-75 CNS. The following applies: 10 µM unless noted.
Experiment [4] deals with SNB-19 CNS. The settings on record: 10 µM unless noted.
Experiment [5] relates to U251 CNS. The following applies: 10 µM unless noted.
Experiment [6] deals with PC-3 prostate. The settings on record: 10 µM unless noted.
In experiment [7] the test system is SK-MEL-5 melanoma. The following applies: 10 µM unless noted.
Experiment [8] deals with UACC-62 melanoma. The following applies: 10 µM unless noted.
Experiment [9] deals with SK-MEL-28 melanoma. The settings on record: 10 µM unless noted.
Experiment [10] relates to SK-MEL-2 melanoma. The settings on record: 10 µM unless noted.
Experiment [11] relates to EKVX NSCLC. The settings on record: 10 µM unless noted.
Experiment [12] relates to SN12C renal. The following applies: 10 µM unless noted.
Experiment [13] relates to UO-31 renal. The following applies: 10 µM unless noted.
The subject of experiment [14] is TK-10 renal. The settings on record: 10 µM unless noted.
The test system of experiment [15] is ACHN renal. The settings on record: 10 µM unless noted.
Experiment [16] relates to CAKI-1 renal. The following applies: 10 µM unless noted.
Experiment [17] has as its system A498 renal. The following applies: 10 µM unless noted.
The test system of experiment [18] is CCRF-CEM leukemia. The settings on record: 10 µM unless noted.
For experiment [19], the system named is MOLT-4 leukemia. The following applies: 10 µM unless noted.
The subject of experiment [20] is LOX IMVI melanoma. The settings on record: 10 µM.

This is part of a sample that, as a whole, favours compounds with a hit. Of some 83,000 tested, about 20% had one in any assay.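 In brief: 96-well plates, 48 h treatment, single concentration, percent growth endpoint.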 A number with no mark means an inactive call. Calls of active or inactive are those of the source. Rule for the calls: active = growth percent below 10; inactive = the rest.

As to `O=S(=O)(Nc1cccc(-n2cnc3cc(-c4ccc(O)cc4)ccc32)c1)C1CC1`, the growth in experiment [1] was 27.2%; in [2], 16.7%; in experiment [3], -22.3% (active); in experiment [4], 37.7%; in experiment [5], 17.6%; in experiment [6], 40%. Further, the growth is 12.6% in [7]; 34.5% in experiment [8]; 43.6% in experiment [9]; 51.7% in [10]; 46.4% in experiment [11]; 34.8% in experiment [12]. The growth in experiment [13] is 21%; in [14], 65%; in [15], 21.3%; in [16], 18.9%; in experiment [17], 30.6%; in experiment [18], 23.6%. In [19], the growth is 13.7%.
For `Cc1cc2nc3c4ccccc4n(CCCN(C)C)c3nc2cc1C`, the growth in [1] was -10.1% (active); in experiment [2], -3.59% (active); in experiment [3] it was -97.8% (active); in experiment [4], -8.61% (active); in experiment [5], 1.33% (active); in [6], -32% (active). Further, the growth in [7] was -94.4% (active); in experiment [8], -90.4% (active); in [9], -71.1% (active); in experiment [10] it was -90.1% (active); in experiment [11], -41.8% (active); in experiment [12], -27.6% (active). Besides, the growth in [13] is 2.63% (active); in experiment [14], 8.05% (active); in experiment [15], 4.95% (active); in experiment [16] it was 3.24% (active); in experiment [17] it was -39.6% (active); in experiment [18], 0.177% (active). Further, the growth in experiment [19] was 2.75% (active).
For the compound `COc1cc(/C=C2\C(=N)N=C(SCc3nc4ccccc4[nH]3)NC2=O)ccc1O`, the growth was 96.3% in [1]; 110% in experiment [2]; 102% in experiment [3]; 104% in experiment [4]; 105% in [5]; 94.2% in [6]. Moreover, the growth in [7] is 98.5%; in experiment [8], 89%; in experiment [20], 88%; in experiment [9], 110%; in experiment [10], 105%; in experiment [12], 103%. In addition, the growth in experiment [13] was 64.2%; in experiment [14], 155%; in [15], 98.1%; in experiment [16] it was 86%; in experiment [17], 113%; in experiment [18], 99.4%. In addition, the growth in experiment [19] was 99.2%.
As to `COC(=O)/C=C/c1cccc2c1C(=O)NC(C)(c1cc3cc4ccccc4cc3oc1=O)N2` (stereo not drawn), the growth in experiment [1] was 54.6%; in [2] it was 32.9%; in experiment [3] it was 61.8%; in experiment [4], 49.7%; in experiment [5], 43.8%; in experiment [6], 38.9%. For the same compound, the growth in experiment [7] is 79.5%; in experiment [8] it was 49.2%; in [20], 6.32% (active); in experiment [9], 58%; in experiment [10], 79.4%; in experiment [12], 35.1%. Further, the growth was 65.4% in experiment [13]; 99.7% in experiment [14]; 40.1% in [15]; 61.9% in [16]; 90.6% in experiment [17]; 53% in experiment [18]. Also, the growth in [19] is 58.7%.
As for `CSc1ccccc1NC(=O)c1ccc2nn(/C(C#N)=C/c3ccccn3)nc2c1`, the growth was -62.8% (active) in experiment [1]; -91.9% (active) in [2]; 48.1% in experiment [3]; 12.3% in experiment [4]; -81.6% (active) in experiment [5]; -57.7% (active) in [6]. The growth in experiment [7] is -88.8% (active); in experiment [8] it was -89.6% (active); in experiment [9] it was -91.4% (active); in experiment [10], -67% (active); in experiment [11] it was -98.5% (active); in experiment [12] it was -59.2% (active). In addition, the growth was -100% (active) in [13]; -98.4% (active) in experiment [14]; -99% (active) in experiment [15]; -87.3% (active) in experiment [16]; 93.7% in experiment [17]; -34.7% (active) in [18]. Besides, the growth in experiment [19] is -22.3% (active).
Consider `C/C(=N\N=C1/C(=O)Nc2ccccc21)c1ccc2c(c1)Nc1ccccc1S2`, for which the growth in experiment [1] is 48.6%; in experiment [2], 71.5%; in [3] it was 44%; in experiment [4], 64.5%; in [5], 60.1%; in experiment [6] it was 63.6%. Moreover, the growth in [7] is 42%; in [8], 40.5%; in experiment [9] it was 75%; in [10], 80.5%; in experiment [11], 43.7%; in experiment [12], 42.1%. Also, the growth in experiment [13] is 34.4%; in experiment [14], 78.7%; in experiment [15] it was 56.1%; in [16], 49.4%; in [17], 28.2%; in [18], 45.8%. In addition, in experiment [19], the growth is 11.4%.
For `CC1=C(C(=O)c2ccccc2)C(c2cccc3ccccc23)n2c(nc3ccccc32)N1` (stereo not drawn), the growth in experiment [1] is 70.3%; in [2], 50.5%; in experiment [3], 60.3%; in experiment [4], 66.1%; in experiment [5] it was 17%; in experiment [6], 53.2%. The growth in experiment [7] was 62.1%; in experiment [8] it was 37.5%; in [9], 84.1%; in experiment [10] it was 106%; in experiment [11], 58.4%; in [12] it was 75.3%. The growth in experiment [13] is 81.8%; in experiment [14] it was 83.8%; in [15], 88.5%; in [16] it was 55.7%; in experiment [17] it was 153%; in experiment [18] it was 55.9%. Further, the growth in [19] is 52.3%.
